Assay outcomes as filed in PubChem.
Only some compounds are listed: those with a hit (about 4.5% of all), similar ones and a draw of the others.
Efflux pump mplx = antifungal efflux pump inhibition, Nile Red retention. S. cerevisiae Candida pump triplex. inhibition, % at 10 µM. 0.44% of 330,000 active. AID 485275;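 active means plate passing quality check with inhibition over a set limit, or well fluorescence over plate mean plus 4 SD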;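 further: Nile Red retained in pooled yeast measured as flow cytometry median fluorescence; 0% = buffer negative control and 100% = Enniatin B positive control; higher means more Nile Red kept so more efflux inhibition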
Rce1 inh = blocks yeast Ras-converting enzyme; Q03530; yeast membranes, quenched prenylated peptide cleavage fluorescence; calls only; 0.27% of 290,000 active; AID 2563;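 active means fall in fluorescence gain of 50% or more versus controls, with final raw signal at or below 3038400; inconclusive means same 50% fall but final raw signal above 3038400; inactive means fall in fluorescence gain under 50%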;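 further: plate controls were neutral control wells for no effect and wells lacking membranes for full effect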
Rtt109 HAT inh = inhibitors of Candida albicans Rtt109/Vps75 histone acetyltransferase; Q5AAJ8; purified Rtt109/Vps75, ThioGlo CoA-SH fluorescence, 4 h; inhibition, % at 34.9 µM; 0.16% of 330,000 active; AID 540336;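 active means inhibition of at least 50% in every replicate; inconclusive means best replicate reaches 50% inhibition but some replicates fall short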
Target sequence (Q5AAJ8 whole entry, looked up): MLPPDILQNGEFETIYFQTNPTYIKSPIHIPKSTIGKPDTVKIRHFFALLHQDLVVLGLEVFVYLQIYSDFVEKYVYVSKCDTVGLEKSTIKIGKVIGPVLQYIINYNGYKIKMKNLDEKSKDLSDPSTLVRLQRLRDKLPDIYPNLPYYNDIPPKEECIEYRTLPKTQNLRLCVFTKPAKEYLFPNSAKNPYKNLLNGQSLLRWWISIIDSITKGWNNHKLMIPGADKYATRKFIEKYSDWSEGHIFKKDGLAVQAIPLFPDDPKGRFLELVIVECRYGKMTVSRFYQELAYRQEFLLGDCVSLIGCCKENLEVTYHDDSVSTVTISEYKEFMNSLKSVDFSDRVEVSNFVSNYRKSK
ALR inh = blocks human ALR sulfhydryl oxidase activity | purified ALR, DTT oxidation, H2O2 HRP-luminol luminescence | P55789 | inhibition, % (test concentration not listed) | 3.8% of 290,000 active;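 active means mean replicate inhibition above about 79%, with every replicate also reaching it, limit read from the data; inconclusive means only one of the two criteria met; inactive means mean below limit and not every replicate reaching it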
Target sequence (P55789 whole entry, looked up): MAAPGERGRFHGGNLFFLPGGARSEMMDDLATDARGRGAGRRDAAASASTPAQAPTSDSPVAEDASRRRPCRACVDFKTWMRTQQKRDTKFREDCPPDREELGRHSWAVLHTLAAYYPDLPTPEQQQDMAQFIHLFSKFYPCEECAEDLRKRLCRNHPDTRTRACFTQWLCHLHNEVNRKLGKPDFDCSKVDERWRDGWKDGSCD
GRK2 aptamer HTS = inhibitors of human GRK2 displacing RNA aptamer | P25098 | bead flow cytometry, FAM-aptamer displacement from GRK2 | inhibition of aptamer binding, % at 10 µM | 0.59% of 330,000 active;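 active means inhibition of aptamer binding above 40%, roughly 3 SD of noise, on plates passing a quality check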;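 further: median bead fluorescence of bound FAM aptamer so fluorescent compounds give negative values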
HDAC3 inhib = human HDAC3 inhibition; recombinant HDAC3, fluorogenic peptide/trypsin coupled, fluorescence; inhibition, % at 8.3 µM; 0.15% of 320,000 active; AID 2718; in the data active means inhibition above about 26%, passing the limit was not always enough; inconclusive means no clear call, values can overlap the other calls
* marks the source's active call; other numbers are inactive results; i = inactive; ? = inconclusive; nt = no result shown; + = active, no number.

SMILES | Efflux pump mplx | Rce1 inh | Rtt109 HAT inh | ALR inh | GRK2 aptamer HTS | HDAC3 inhib
O=C(NCCc1cccnc1)c1cc(COc2ccc(F)cc2Cl)on1 | 0 | + | -1 | -7 | 0 | 0
CCNS(=O)(=O)c1ccc(OC)c(C)c1 | 0 | i | nt | -8 | 0 | -7
Cc1cc(C)c(S(=O)(=O)NCCCn2ccnc2)cc1C | 0 | i | -6 | 1 | 0 | 4
Nc1cc(S(=O)(=O)N2CCCCC2)ccc1N1CCCCC1 | 0 | nt | 5 | nt | 7 | -3
O=C(CN1CCN(c2ccc(Cl)cc2)CC1)Nc1ccc(F)cc1 | 0 | i | 9 | 11 | 2 | 4
Cc1ccc(-c2nnn(CC(=O)N(CC3CCCO3)C(C(=O)NCC3CCCO3)c3ccc(F)cc3)n2)o1 (stereo not drawn) | 0 | i | -1 | -4 | 0 | -4
O=C(O)/C=C/C(=O)Nc1ccc(-c2ccccc2)cc1 | 0 | i | 13 | 98* | 0 | 8
COc1ccc(OC)c(S(=O)(=O)Nc2cc3c(cc2N2CCCC2)n(C)c(=O)c(=O)n3C)c1 | 0 | i | 13 | -37 | 0 | -1
COc1ccc(OC)c(NC(=O)COC(=O)CN(C)S(=O)(=O)c2ccc(C)cc2)c1 | 0 | i | -1 | -14 | 100* | 2
COC(=O)CSc1cnc2ccccc2n1 | 0 | i | -5 | 0 | 0 | 4
C/C(=N/Nc1ccnc2cc(Cl)ccc12)c1ccc(O)cc1 | 0 | i | 3 | 93* | 0 | 11
Cc1ccccc1-n1nnnc1SCC(=O)NNC(=O)c1ccc(NC(=O)CC#N)cc1 | 0 | nt | 9 | 24 | 2 | 3
O=C(C[C@@H]1C/C=C/CCCC(=O)O[C@H](c2ccccc2)CNC1=O)N[C@H](CO)Cc1ccccc1 | 0 | nt | -2 | -2 | 0 | 2
CC(=O)c1cccc(NC(=O)C2C3C=CC(C3)C2C(=O)O)c1 (stereo not drawn) | 0 | i | -2 | -4 | 0 | -8
Cc1ccc(C2=CSC3=NNC4(CCCCC4)NN23)cc1 | 0 | i | 0 | 100* | 0 | 6
Cc1ccc(CS(=O)Cc2ccc(C(=O)N3CCN(c4ccc(F)cc4)CC3)o2)cc1 (stereo not drawn) | 0 | i | 3 | 39 | 0 | -1
O=C(CN1CCN(c2ccc(F)cc2)CC1)N1CCOCC1 | 0 | i | -28 | 88* | 3 | 3
CCN(CC)c1ccc(NC(=O)CN2CCN(c3nc(C)cc(C)n3)CC2)cc1 | 0 | nt | 11 | 98* | 0 | -2
O=C(O)c1ccc(NC(=S)NC(=O)c2ccc(-c3ccc(Br)cc3)o2)cc1 | 0 | i | 0 | 93* | 1 | -3
Cc1ccccc1Nc1c(F)c(F)c(F)c(F)c1C(=O)O | 0 | i | 2 | -4 | 5 | 1
COC(=O)C(C)Sc1n[nH]c(=S)s1 (stereo not drawn) | 0 | i | 7 | 33 | 1 | 31*
S=C(NCC1CCCO1)N1CCN(c2ccccc2)CC1 (stereo not drawn) | 0 | i | -4 | 98* | 1 | 0
CC12CCC(C(=O)N3CCN(c4ccccc4)CC3)(CC1=O)C2(C)C (stereo not drawn) | 0 | i | nt | 99* | 0 | -18
Cc1ccc(CCNC(=O)CS(=O)Cc2nc(-c3ccccc3F)oc2C)cc1 (stereo not drawn) | 0 | i | 16 | 99* | 2 | 0
Cc1ccc(-c2nc3ncccn3c2NC2CCCC2)o1 | 0 | i | -1 | 99* | 6 | 1
SMILES | Efflux pump mplx | Rce1 inh | Rtt109 HAT inh | ALR inh | GRK2 aptamer HTS | HDAC3 inhib
N#Cc1ccc(OC(=O)C2CCN(C3=NS(=O)(=O)c4ccccc43)CC2)cc1 | 0 | nt | 6 | nt | 0 | 5
CC1(C)O[C@@H]2C[C@H]3[C@@H]4CCC5=CC(=O)C=C[C@]5(C)[C@@]4(F)[C@@H](O)C[C@]3(C)[C@]2(C(=O)CO)O1 | 0 | i | 2 | 9 | 1 | 3
COc1ccc(C(=O)c2ccc(Cl)c([N+](=O)[O-])c2)cc1 | 0 | i | 14 | 97* | 5 | 1
CCOc1cc(/C=C(\C#N)C(=O)NCc2cccnc2)ccc1O | 0 | i | nt | 88* | 2 | 12
COc1ccc(NC(=O)N(C)C[C@H]2Oc3ccc(NC(=O)CCN4CCOCC4)cc3C(=O)N([C@H](C)CO)C[C@@H]2C)cc1 | 0 | nt | 4 | 0 | 0 | 1
CCOCCSc1n[nH]c(=O)n1CCc1ccccc1 | -1 | i | 5 | 12 | 1 | nt
COc1cccc(C2CC(c3cccs3)=NN2C(=O)CSc2nc3c(cnn3-c3ccc(F)cc3)c(=O)[nH]2)c1OC (stereo not drawn) | 0 | + | -2 | -8 | 5 | -3
N#CC1(C#N)CC(C=O)=C(N)C1(C#N)CC(=O)C12CC3CC(CC(C3)C1)C2 (stereo not drawn) | 0 | i | -4 | 96* | 0 | 4
Cc1ccc(-n2c(-c3nn(C)cc3Cl)n[nH]c2=S)cc1 | 3 | i | 6 | 58 | 2 | 6
CCCCn1c(=O)[nH]c(=O)c2c1nc(-c1ccc(OC)c(Br)c1)n2CC(C)C | 0 | + | 5 | -6 | 4 | 3
CCOC(=O)C1=C(COC(=O)/C=C/c2cccc([N+](=O)[O-])c2)NC(=O)NC1C (stereo not drawn) | 0 | i | -6 | nt | 4 | 2
O=C(O)c1ccc(Cl)c2c1C1C=CCC1C(c1ccccn1)N2 (stereo not drawn) | 0 | i | nt | -19 | 47* | 6
CCN(CC)c1ccc(NC(=O)CN2CCN(CC(=O)Nc3ccccc3OC)CC2)cc1 | 0 | i | -2 | nt | 0 | 4
CSC1=NS(=O)(=O)c2c(C)nn(C)c2S1 | 0 | i | -5 | 72 | 0 | 16
Nc1ccc(NC(=O)c2ccco2)c(Cl)c1 | 0 | i | -2 | 99* | 0 | nt
C#CCOCCOCCOCCNc1nc(N2CCOCC2)nc(N2CCN(C(=O)CCCCCCCCCCNC(=O)[C@@H]([C@H](C)O)n3cc(C)nn3)CC2)n1 | 0 | nt | 5 | -56 | 3 | 3
COc1cc(C(=O)NNC(=O)/C=C/c2ccco2)cc(OC)c1OC | 0 | nt | 8 | 5 | 42* | 3
O=C(NNCc1ccc(O)cc1)c1ccccc1Cl | 0 | i | -1 | 99* | 0 | -5
COc1cccc(NC(=O)CN(C)C(=O)C2CCN(C(=O)c3ccccc3C)CC2)c1 | 0 | i | -5 | 0 | 0 | -6
C#CCOCCOCCOCCNc1nc(N2CCN(C(=O)[C@H](CCCCN)n3cc(CCCC)nn3)CC2)nc(N2CCN(C(=O)[C@H](Cc3ccc(O)cc3)n3cc(CCO)nn3)CC2)n1 | 0 | i | 25 | -10 | 47* | 17
